From the supplement of paper PMC6555819

Assays:
Assay in all cases: PBM binding z-score (relative to random genomic background probes); higher = stronger binding; sequences stand for … in GC…GCGATTGACAGCGTAGAATGAAGG
[1] = system: RARb homodimer (NR concentration 270 nM)
Procedure, shortened: (§1)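 For binding z-scores, the reference was random background probes on custom Agilent 4×180K protein-binding microarrays. These arrays were incubated 1 h with ligand-free nuclear receptor dimers in PBS pH 7.4, 2% milk, 0.02% Triton X-100, 1 mM DTT, 0.2 mg/mL BSA and 0.4 mg/ml salmon testes DNA. Fluorescence was scanned after antibody detection of each partner (one per run) and regression-normalized.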

[2] = system: RARg:RXRa (NR concentration 270 nM, RXRa partner concentration 90 nM)
Procedure, shortened: as §1

[3] = system: RARg homodimer (NR concentration 270 nM)
Procedure, shortened: as §1

[4] = system: RXRa DBDmut IVT, anti-RXR (DBD mutation: RXRa K156A/R161A, NR concentration 90 nM)
Procedure, shortened: as §1

[5] = system: RXRa homodimer (NR concentration 180 nM)
Procedure, shortened: as §1

[6] = system: THRa:RXRa (NR concentration 90 nM, RXRa partner concentration 90 nM)
Procedure, shortened: as §1

[7] = system: THRa homodimer (NR concentration 90 nM)
Procedure, shortened: as §1

[8] = system: VDR:RXRa (NR concentration 270 nM, RXRa partner concentration 90 nM)
Procedure, shortened: as §1

[9] = system: VDR homodimer (NR concentration 270 nM)
Procedure, shortened: as §1

Row | Sequence | PBM binding z-score [1] | PBM binding z-score [2] | PBM binding z-score [3] | PBM binding z-score [4] | PBM binding z-score [5] | PBM binding z-score [6] | PBM binding z-score [7] | PBM binding z-score [8] | PBM binding z-score [9]
1 | CGAACTAGGTCAGAACAGGACAGTAAAGGATGAT | 2 | 2.48 | 3.35 | 0.613 | 1.27 | 3.43 | 0.235 | 0.971 | 0.325
2 | TAGCCTAGGCCAGATCGGGCCAGTATACGCTATA | -0.577 | -0.451 | -0.0912 | -1.32 | -0.625 | 0.522 | -0.893 | -0.802 | -0.924
3 | TGGCCTAGGTCATTCAGGGGCCAGTATAGAAAGC | 3.18 | 6.37 | 5.07 | 1.39 | 3.29 | 3.47 | 0.314 | 2.79 | 1.37
4 | TCTCGGAGGAGACGAAGGTCAGAGCTTTCCAGAG | 2.74 | 1.88 | 1.77 | -0.234 | 1.63 | 1.11 | -0.507 | 0.483 | -0.413
5 | GCTTGTAGATCAAGGTTAAGGAAGACTAAGCTAA | 0.296 | 0.309 | 0.222 | -0.171 | 0.702 | 1.25 | -0.259 | 0.00298 | -0.459
6 | ATCGAAAGGTCGAGGTGAGTGTAGAGAAAGGGAA | 2.96 | 4.37 | 4.06 | 0.896 | 4.28 | 3.21 | 0.885 | 3.21 | 0.854
7 | ATCGAAAGGTCCTGAGGTGAGTATACAGAAAGGC | 1.02 | 1.36 | 0.977 | -0.513 | 1 | 1.98 | 0.778 | 0.189 | -0.0485
8 | GATACCGGGTCAGCTAGAGGCCAGAGTATGGAAA | 2.63 | 5.9 | 3.71 | -0.115 | 2.83 | 2.64 | 0.0916 | 2.26 | -0.166
9 | CCGAGTAGGTTGTGGGGCATTCAGGCAACGGTGA | 0.739 | -0.398 | -0.497 | -0.201 | -0.326 | 0.119 | 0.578 | -0.367 | 0.435
10 | CGTCCAAGGTCATAGCAGGTCAGTGAAGACAGAT | 4.65 | 6.19 | 6.53 | 3.91 | 5.72 | 4.99 | 2.79 | 5.93 | 3.76
11 | TAGAGTAGGTTAGTCGGGGCATTCAGCCAACATA | 0.711 | 0.539 | 0.52 | -0.0578 | 0.327 | 1.42 | 0.443 | 2.52 | 1.03
12 | CCTTACGGGTCACTCCAGGTTATAGGATCGGAGT | 3.21 | 4.55 | 4.56 | 1.45 | 4.79 | 4.95 | 0.641 | 4.34 | 1.51
13 | TCTAGTTGGTCATAGGTCACACACTCGAAATGCG | 3.67 | 4.2 | 3.58 | 1.63 | 4.58 | 2.68 | 1.47 | 3.19 | 1.63
14 | ATCGAAAGGTCGGGGTGAGTATAGAGAAAGGGAA | 2.88 | 3.7 | 3.63 | 1.78 | 3.77 | 3.06 | 1.35 | 3.1 | 1.52
15 | TCGTATAGGTAATACAGGTGAAAGTCGGCATCTA | 0.603 | 0.62 | 0.295 | 1.08 | 0.949 | 1.15 | 0.259 | 0.991 | 0.57
16 | GCTAGTTGGTCAGTAAAAGGTCTCACACCGGTCG | 1.45 | 0.572 | 0.449 | -0.133 | 0.172 | 0.0932 | 0.0808 | -0.141 | -0.174
17 | GCGACTGGGGCATCAGCAGGTTACCATCACTTAA | 0.92 | 0.879 | 0.45 | -0.0239 | 0.259 | 0.783 | 0.0403 | -0.265 | -0.183
18 | GTACCAATGTGAATAGGTCGTTGATGAGTAGGCG | 0.0633 | 0.177 | 0.344 | -0.108 | 0.356 | -0.0211 | -0.677 | -0.000523 | 0.254
19 | AGTCAAAGTCCACTAGGTAACGTAAGATTCAGCT | 0.615 | 0.39 | 0.85 | 0.801 | -0.0426 | 0.284 | 0.284 | -0.0687 | -0.159
20 | CAAACTAGGTCAACGGAAGGTCAAAGTCCGCATG | 5.37 | 8.1 | 6.98 | 2.17 | 5.99 | 4.24 | 2.34 | 5.56 | 3.65
21 | CCAGACACGTGAGAAGGTAACTCAGCCTCGATTA | -0.118 | 0.0186 | 0.206 | 0.268 | 0.0109 | -0.00448 | -0.0296 | -0.39 | 0.0283
22 | TCTCGGAGGACACGAAGATCAGAGCTTTCCAGAG | 0.193 | 0.499 | 1.05 | 0.0261 | 0.273 | 1.1 | 0.242 | -0.165 | -0.899
23 | CCTTACGGGTCACTGACAGGTTATCGCATTTGGA | 3.3 | 5.91 | 4.66 | 1.9 | 5.05 | 3.02 | 0.17 | 3.85 | 0.982
24 | CCAGACAGGGGAAAGGTAACTCAGTCTGGTACGC | 0.183 | 0.177 | -0.0948 | -0.138 | 0.529 | 0.146 | 0.0595 | -0.0821 | -0.41
25 | TCGTATAGGTAAACAGGTGAAAGTCCGTAAGTTA | 1.14 | 0.368 | 0.358 | 1.41 | 0.637 | 0.794 | 0.786 | 0.883 | 0.302
26 | TCTTGTAGATCAACAGGAGGTTAAGGAAGATCGA | 0.564 | 0.698 | 0.308 | 0.0925 | 0.861 | 0.777 | -0.373 | 0.488 | -0.358

Row | Sequence | PBM binding z-score [1] | PBM binding z-score [2] | PBM binding z-score [3] | PBM binding z-score [4] | PBM binding z-score [5] | PBM binding z-score [6] | PBM binding z-score [7] | PBM binding z-score [8] | PBM binding z-score [9]
27 | TCATATAGGTAATTCAGGTGAAAGTCGGCATCTA | 0.654 | 0.323 | 0.241 | 1.73 | 0.923 | 2.52 | 1.8 | 1.11 | 0.399
28 | CGTACAAGGTCATAGGAGGTCAGTGAAGACAGAT | 5.45 | 6.72 | 7.17 | 4.16 | 6.75 | 5.49 | 3.23 | 6.79 | 4.19
29 | TGTATTAGTTGAAGGGCAACCGACGAGTCCGTTT | 1.63 | 0.727 | 1.06 | 0.401 | 0.406 | 0.237 | 0.213 | 0.926 | 1.55
30 | CAAACTAGGTCAAGAGGTCTAAGTCCGCTTCCCG | 3.42 | 4.23 | 4.4 | 1.73 | 2.76 | 2.82 | 1.1 | 3.91 | 1.23
31 | TCGAGTAGGTTACAAATGGGGCATTCAGCTTTCT | 0.369 | 0.68 | 0.323 | 0.884 | 0.39 | 0.1 | -0.394 | 0.216 | -0.133
32 | TCTGCTAGGTCAACTATGGTCAGCTAATCTGCTA | 3.57 | 4.26 | 5.22 | 1.45 | 3.13 | 3.87 | 0.915 | 2.12 | 0.149
33 | AGCTCTAGGTAAGACTCAGTTCAGTGAAGAACGC | 0.218 | -0.161 | -0.269 | 0.149 | -0.208 | 0.465 | 0.312 | 0.321 | 1.14
34 | CCTACTGGGCCATTCAGATGTCATTGATCATATG | 0.108 | 0.278 | 0.389 | 0.148 | -0.34 | -0.291 | -0.95 | -0.54 | -0.52
35 | TCTGACAGGTGAAGGTAACTCAGGTACGCAGTCG | 0.819 | 0.644 | 0.639 | 0.827 | 0.901 | 1.5 | 0.158 | 0.667 | 0.222
36 | CGGACTAGGTCAGAACAGGACAGTGAAGGATGAT | 1.79 | 2.4 | 2.97 | 0.496 | 1.15 | 3.38 | 0.402 | 0.538 | -0.0539
37 | ACTAGCAGGCCAAGGGTCACCCAAGATTAGTCCG | 3.96 | 4.79 | 4.32 | 0.27 | 4.91 | 3 | 0.576 | 3.3 | 0.895
38 | TCGAGTAGGTTAGTCGGGGGATTCAGCCAACATA | 0.341 | 0.199 | 0.0266 | 0.48 | 0.178 | 1.25 | 0.267 | 0.946 | 0.183
39 | AGAATGAGGTTGCCAAAGATCAGGGAAACGCTTG | -0.195 | 0.266 | 0.336 | 0.261 | 0.9 | 0.855 | -0.384 | 0.143 | -0.0161
40 | CGAACGAGGGCACGAGTTGATAGCAAATGCCGAT | 1.05 | 1.8 | 1.98 | 2.18 | 1.49 | 1.84 | 0.134 | 1.97 | 1.58
41 | TCGAGTAGGTTACCAATGGGGCGTTCAGCTTTCT | 0.227 | 0.184 | 0.225 | 0.454 | 0.239 | -0.0946 | -0.39 | -0.111 | -0.531
42 | GGAACGAGGGCATTCGAGTTAATAGCATGGCGAT | 0.504 | 1.33 | 1.59 | 2.83 | 1.09 | 3.22 | -0.196 | 2.35 | 2.58
43 | TAGCCCAGGTCATGCGGGCCAGTATAGTGTCGGC | 2.94 | 4.07 | 3.99 | 1.22 | 3.45 | 3.85 | 2.4 | 3.7 | 1.49
44 | ACTAGTTAGTCAGCTGAGGTCACACACAATTCGG | 4.4 | 3.65 | 3.31 | 1.91 | 4.01 | 4.76 | 5.46 | 4.19 | 3.81
45 | CCTTACGGGTCACGAGGTTATAGAACGACGAGCG | 4.13 | 6.4 | 5.59 | 1.18 | 7.41 | 3.8 | 1.14 | 5.31 | 2.22
46 | CAAACTAAGTCACAGAGGTCAAAGTCCGTGCGTA | 4.47 | 5.34 | 4.96 | 2.26 | 5.91 | 3.71 | 1.87 | 6.65 | 4.45
47 | GCTAGCAGGCCATTTGGGTCACTCAATGACGGGC | 2 | 1.11 | 1.55 | 0.0537 | 0.821 | 1.94 | 0.534 | 0.933 | 0.524
48 | CCTTACGGGTCACTCCAGGTTATAGCGTCGGAGT | 2.85 | 4.55 | 4.23 | 1.41 | 4.06 | 5.06 | 0.469 | 4.14 | 1.5
49 | CCTACTGGGCCAAAGGTCATTGATTCCAATGCTC | 4.66 | 5.94 | 4.86 | 1.43 | 7.21 | 3.33 | 0.631 | 4.75 | 2.09
50 | CAAACTAGGTCCCCGGAAGGTCAAAGTCCGCATG | 4.26 | 4.15 | 3.32 | 0.0846 | 3.49 | 2.91 | 1.33 | 3.23 | 2.2
51 | ATCGAAAGGTCGACGGGGTGAGTATACACCGTTT | 3.14 | 4.6 | 4.63 | 1.61 | 5.07 | 3.57 | 0.568 | 5.62 | 1.7
52 | AGAATGAGGTTATACGTAGATAAGGGAAGAAAGT | 0.654 | 1.77 | 1.26 | 1.23 | 2.29 | 2.11 | 0.472 | 1.47 | 0.781
